Compound activity as filed in PubChem BioAssay.
DNA Pol III inh: inhibitors of bacterial DNA polymerase III holoenzyme; actives 0.25% (n = 71,000); reconstituted DNA polymerase III holoenzyme replication, biochemical; Potency, µM (top dose mostly 57.1 µM), inactives show at the top dose activity change, negative = inhibition; note: % is set by controls: 0 for no effect and ±100 for the full control effect
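Reconstituted *E. coli* holoenzyme (0.35 nM Pol III, 1 nM beta, 154 nM SSB, 2 nM primase) was preincubated with compound for 15 min at RT. Synthesis on 1.4 nM ssM13Gori ran 35 min, then was stopped with PicoGreen/EDTA and read as dsDNA fluorescence.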
Tau fil binding: binds recombinant human tau filaments | recombinant tau filaments, thioflavin S fluorescence, 15 h; filaments grown with octadecylsulfate alongside compound | Potency, µM (doses to about 57.1 µM), without a hit: at the top dose activity change, negative = inhibition | actives 2% (n = 71,000) | AID 596;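 note: % is set by controls: 0 for no effect and ±100 for the full control effect; actives lower thioflavin S fluorescence by blocking filaments or displacing dye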
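Tau 2 uM in ThS buffer dispensed; compound added; 60 uM ODS added (finals 1 uM tau, 30 uM ODS); 15 h 37 C; fluor ex450/em510.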
TSHR agonist: TSH receptor (human) agonism; P16473; HEK293-CNG-TSHR cells (CNG channel as cAMP sensor), membrane potential dye, cAMP; AID 926; Potency, µM (highest dose often 57.1 µM), inactives show at the highest dose activation, hits mostly activators; actives 0.48% (n = 73,000); active = well fitted activation curve with a large enough effect in the main read-out, with a control signal flat, not every such curve was filed as active; inconclusive = small, poorly fitted or top-dose-only effect, or a change in a side signal; inactive = no such curve, though single readings can be large or run the other way; % of control where 0% means no effect;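 note: the control signal comes from parental cells without the receptor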
Target sequence (P16473 whole entry, looked up): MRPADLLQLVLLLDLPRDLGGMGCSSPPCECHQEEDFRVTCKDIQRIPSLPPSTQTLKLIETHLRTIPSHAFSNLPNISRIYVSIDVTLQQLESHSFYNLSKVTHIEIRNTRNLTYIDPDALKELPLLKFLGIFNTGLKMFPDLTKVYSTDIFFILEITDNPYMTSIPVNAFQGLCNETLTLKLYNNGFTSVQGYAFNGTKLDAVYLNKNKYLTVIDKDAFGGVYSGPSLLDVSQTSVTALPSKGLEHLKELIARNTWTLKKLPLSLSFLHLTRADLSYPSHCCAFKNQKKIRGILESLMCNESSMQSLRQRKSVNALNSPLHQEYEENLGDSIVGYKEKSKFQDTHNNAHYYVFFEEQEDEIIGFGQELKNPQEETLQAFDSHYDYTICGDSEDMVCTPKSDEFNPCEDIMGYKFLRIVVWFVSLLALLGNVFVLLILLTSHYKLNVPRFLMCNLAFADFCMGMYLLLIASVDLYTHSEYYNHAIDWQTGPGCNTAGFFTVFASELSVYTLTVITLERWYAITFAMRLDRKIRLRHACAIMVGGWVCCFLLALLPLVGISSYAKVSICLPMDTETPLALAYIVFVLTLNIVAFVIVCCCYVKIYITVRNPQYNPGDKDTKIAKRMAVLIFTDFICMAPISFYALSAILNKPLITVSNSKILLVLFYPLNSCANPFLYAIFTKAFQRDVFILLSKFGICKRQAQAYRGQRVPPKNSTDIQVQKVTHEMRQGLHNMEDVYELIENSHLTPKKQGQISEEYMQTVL
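HEK 293 cells stably expressing TSHR and a modified CNG channel, with CNG-only parental cells as counterscreen, were preloaded 60 min at room temperature with membrane potential dye containing 100 uM RO 20-1724. Compound exposure was 30 min, and depolarization was read as fluorescence at 590 nm.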
HEK293 cAMP cs: counter-screen for TSHR agonists: cAMP increase in parental HEK293 | parental HEK293 CNG cAMP sensor, membrane potential fluorescence | Potency, µM (top dose mostly 57.1 µM), for inactives: at the highest dose activation, hits mostly activators | actives 2.5% (n = 73,000); note: % of control where 0% means no effect; nearly all actives have a fitted effect of over 55% in size
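Counterscreen for endogenous-receptor signalling: CNG-channel HEK 293 cells report cAMP rise by membrane depolarization. After 60 min dye equilibration with 100 uM RO 20-1724, compounds incubated 30 min before bottom-read fluorescence at 590 nm.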
Hsp90 Hop PPI: changes Hsp90-Hop TPR2A binding signal, up or down. Potency, µM (titrated, usually from 57 µM), for the others: at the highest dose activity change, negative = inhibition. AlphaScreen TPR2A-His6 binding biotin-Hsp90 C-terminal peptide. AID 595. actives 0.44% (n = 71,000); active = well fitted curve in either direction with a large enough effect; inconclusive = small, poorly fitted or top-dose-only effect, or another doubt; note: % is set by controls: 0 for no effect and ±100 for the full control effect
An asterisk follows results filed as active; ? = inconclusive; . = no result given; ! = not active in a repeat; [ ] = dose if it differs, or a comment. Only some compounds are listed: those with a hit (about 5.1% of all), similar ones and a draw of the others. Unless noted, calls come from the whole dose curve; as a rule, active = well fitted curve in the direction sought with a large enough effect; inconclusive = small, poorly fitted or top-dose-only effect, or another doubt; inactive = no such curve, though single readings can be large; an effect the other way counts as inactive or inconclusive. Potency is the fitted concentration of half-maximal effect.

SMILES | DNA Pol III inh | Tau fil binding | TSHR agonist | HEK293 cAMP cs | Hsp90 Hop PPI
Cc1ccc(-c2nc(CS(=O)(=O)CC(=O)N3CCc4ccccc4C3)c(C)o2)cc1 | -2.8% | 59.1% | ? | 1.58µM* | -6.3%
Cc1cc(C(=O)CSc2nnnn2-c2ccccc2)c(C)n1CC1CCCO1 (stereo not drawn) | 5.9% | 3.6% | ? | 25.1µM* | -1.4%
CN(C)Cc1ccccc1-c1cncnc1Nc1ccccc1 | -0.4% | -8.3% | 13.2% | 5.6% | -9.6%
Cc1cc(O)ccc1Nc1nc(-c2sc(N)nc2C)cs1 | 5.3% | -13.1% | 5.8% | 6.8% | -1.4%
Cc1ccc(-c2nnc3sc(-c4ccncc4)nn23)cc1 | -4.6% | 25.1µM* | -3.6% | -2.8% | -10.0%
COc1ccccc1CN1CC[C@@]2(CCCN(C(=O)c3cc(C(F)(F)F)cc(C(F)(F)F)c3)C2)C1 | -7.0% | -19.6% | ? | ? | 3.5%
O=C(O)c1cccnc1C(=O)O | -0.7% | ? | ? | ? | 3.16µM*
COc1ccccc1C(CCN(Cc1cccs1)C(C)=O)c1ccco1 (stereo not drawn) | -2.6% | -4.3% | ? | 15.8µM* | -7.0%
CCc1nc2sc3ccccc3c(=O)c2c(=O)n1Cc1ccco1 | -6.4% | 15.8µM* | 24.7% | 23.1% | -6.5%
O=C1CCC[C@@H](C2=CCCCC2=O)C1 | . | . | 7.3%[11.4 µM] | -4.0%[11.4 µM] | .
O=C(Cn1cnnn1)OCC(=O)c1ccc(Cl)s1 | 2.2% | 10µM* | 2.0% | 0.4% | -10.1%
C=C(C)COc1ccc(-c2ncncc2Oc2ccc(OC)cc2)c(O)c1 | 1.0% | 20µM* | . | 13.4% | 13.4%
N#Cc1ccc(CN2CC3(CCN(C(=O)c4ccco4)CC3)C2)cc1 | -2.9% | -0.3% | -0.8% | 8.4% | -4.9%
Cc1noc(C)c1-c1cc(NC2CCNCC2)ncn1 | -3.2% | -6.5% | 0.7% | 3.6% | -0.2%
COC(=O)[C@@]1(Cc2ccccc2)[C@H]2c3cc(C(=O)N(C)C)n(Cc4ccccc4)c3C[C@H]2CN1C(=O)c1ccccc1 | -3.0% | 40.8% | ? | 2.51µM* | -9.9%
CCC(C)n1cnc2c(c1=O)c1nc3ccccc3nc1n2Cc1ccccc1OC (stereo not drawn) | -0.5% | 3.98µM* | 25.1% | 31.8% | 0.2%
CCCCc1c2ccccc2nc2[nH]c3ccccc3c12 | -6.8% | 28.5% | ? | 12.6µM* | 4.3%
Cc1ccc(CNC(=O)C2CNc3cc(C)ccc3O2)cc1 (stereo not drawn) | -8.8% | -4.6% | -8.6% | 1.2% | -9.7%
Cc1cnc(CNc2ncnc3ccc(-c4ccccc4C#N)cc23)cn1 | 9.9% | -5.4% | 11.3% | -6.5% | 1.5%
CCCn1c(SCC(=O)N2CCN(c3ccccc3)CC2)nc2ccccc2c1=O | -1.6% | 22.4% | 5.01µM* | 27.2% | 1.2%
CCOC(=O)c1cc2c(ccn2C)n1Cc1ccccc1C | -6.6% | -17.0% | ? | 25.1µM* | -13.9%
CCOC(=O)c1c(-c2ccc(C)o2)csc1NC(=O)CSc1nnc(C)s1 | -3.1% | 16.6% | ? | 31.6µM* | -1.2%
CCC(Cl)CC(Cl)C(Cl)C(Cl)C(Cl)C(C)Cl (stereo not drawn) | -6.2% | -3.9% | ? | ? | 31.6µM*
CS(=O)(=O)Nc1cccc(-c2ccc3ncnc(Nc4ccccc4)c3c2)c1 | 2.4% | 2.4% | ? | ? | 3.1%
O=C(C[n+]1ccc2ccccc2c1)c1ccc2ccc3ccccc3c2c1 | -20.6%[11.4 µM] | 2µM* | 8.1%[11.4 µM] | 0.3%[11.4 µM] | -4.6%[11 µM]
SMILES | DNA Pol III inh | Tau fil binding | TSHR agonist | HEK293 cAMP cs | Hsp90 Hop PPI
CCc1c(C#N)c(SCc2c(C)noc2C)nc2c1C(=O)CC(C)(C)C2 | -0.2% | 3.2% | ? | 12.6µM* | 3.8%
CC1(C)S[C@@H]2[C@H](NC(=O)C3(N)CCCCC3)C(=O)N2[C@@H]1C(=O)O | -7.6%[11.4 µM] | 2.4%[11.4 µM] | -5.8%[11.4 µM] | 5.6%[11.4 µM] | -4.5%[11 µM]
Cc1cc(C)c(S(=O)(=O)Nc2ccccc2C(=O)O)cc1C | . | . | 7.1% | -16.5% | .
COC(=O)c1ccc(Nc2nc(C)cc(=O)[nH]2)cc1 | 1.3% | 132.8% | ? | 12.6µM* | -10.1%
CN(C)CCNS(=O)(=O)N(C)C | -4.8%[11.4 µM] | 0.3%[11.4 µM] | 0.9%[11.4 µM] | 9.3%[11.4 µM] | -5.2%[11 µM]
Nc1cc(N)c(OCC(F)(F)F)cc1OCC(F)(F)F | -11.5% | 15.8µM* | -4.9% | -9.5% | -23.1%
O=C(NC1CCCCC1)C(c1ccco1)N(Cc1cccs1)C(=O)Cn1nnc2ccccc21 (stereo not drawn) | 17.0% | 75.0% | ? | 15.8µM* | -2.7%
O=C(O)c1ccc([N+]2=Cn3c(nc4ccccc43)C2)cc1 | -12.6%[11.4 µM] | 5.1%[11.4 µM] | 6.9%[11.4 µM] | 7.9%[11.4 µM] | -0.9%[11 µM]
O=C(COC(=O)C1CCCCC1C(=O)N1CCc2ccccc21)NCc1ccco1 (stereo not drawn) | -4.8% | 9.8% | ? | 20µM* | -6.8%
